The values below come from ChEMBL document CHEMBL1961873, “Compounds: GSK PKIS; Assays: Nanosyn kinase panel” (2012).

The target of assay [1] is Mast/stem cell growth factor receptor Kit (Homo sapiens) (UniProt P10721). As to conditions: at 1 µM.
Assay [2] has as its system Mast/stem cell growth factor receptor Kit (Homo sapiens), P10721 [D816V]. As to conditions: at 0.1 µM.
The test system is the same in assay [3]. Particulars: at 1 µM.
In assay [4] the test system is Mast/stem cell growth factor receptor Kit (Homo sapiens), P10721 [T670I]. As to conditions: at 0.1 µM.
Mast/stem cell growth factor receptor Kit (Homo sapiens), P10721 [T670I], sequence (P10721 whole entry T670I): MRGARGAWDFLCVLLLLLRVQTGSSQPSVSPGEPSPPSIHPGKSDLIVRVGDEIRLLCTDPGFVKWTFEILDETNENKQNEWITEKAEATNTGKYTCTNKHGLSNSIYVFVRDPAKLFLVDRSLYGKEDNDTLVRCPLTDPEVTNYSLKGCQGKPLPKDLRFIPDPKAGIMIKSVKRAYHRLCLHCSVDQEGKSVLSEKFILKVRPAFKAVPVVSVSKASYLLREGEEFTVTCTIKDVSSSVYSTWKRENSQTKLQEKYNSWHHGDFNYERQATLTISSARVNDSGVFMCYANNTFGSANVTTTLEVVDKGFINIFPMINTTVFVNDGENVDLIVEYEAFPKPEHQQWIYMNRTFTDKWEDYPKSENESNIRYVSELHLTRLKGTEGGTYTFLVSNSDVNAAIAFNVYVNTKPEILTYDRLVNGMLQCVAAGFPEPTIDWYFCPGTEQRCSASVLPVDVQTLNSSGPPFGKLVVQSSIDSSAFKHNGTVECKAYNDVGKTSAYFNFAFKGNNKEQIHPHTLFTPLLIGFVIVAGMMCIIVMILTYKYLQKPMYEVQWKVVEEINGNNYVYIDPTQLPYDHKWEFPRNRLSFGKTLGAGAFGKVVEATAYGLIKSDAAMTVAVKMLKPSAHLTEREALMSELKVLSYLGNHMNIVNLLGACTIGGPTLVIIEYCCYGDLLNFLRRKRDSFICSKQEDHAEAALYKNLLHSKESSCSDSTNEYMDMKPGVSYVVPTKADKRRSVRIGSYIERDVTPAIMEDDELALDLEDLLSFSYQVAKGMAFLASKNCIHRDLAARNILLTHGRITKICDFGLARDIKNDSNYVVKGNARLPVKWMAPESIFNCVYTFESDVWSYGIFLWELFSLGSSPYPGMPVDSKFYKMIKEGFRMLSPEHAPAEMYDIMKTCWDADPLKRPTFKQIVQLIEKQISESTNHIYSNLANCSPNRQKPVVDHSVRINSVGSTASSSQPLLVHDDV
For assay [5] the test system is unchanged. Particulars: at 1 µM.
For assay [6], the system named is Mast/stem cell growth factor receptor Kit (Homo sapiens), P10721 [V560G]. As to conditions: at 0.1 µM.
Mast/stem cell growth factor receptor Kit (Homo sapiens), P10721 [V560G], sequence (P10721 whole entry V560G): as the sequence (P10721 whole entry T670I) above, with V560G, I670T counted along it
Assay [7] shares this test system. As to conditions: at 1 µM.
In assay [8] the target is Tyrosine-protein kinase Lck (Homo sapiens) (UniProt P06239). Particulars: at 0.1 µM.
Tyrosine-protein kinase Lck (Homo sapiens), sequence (P06239 2-509 limits assumed): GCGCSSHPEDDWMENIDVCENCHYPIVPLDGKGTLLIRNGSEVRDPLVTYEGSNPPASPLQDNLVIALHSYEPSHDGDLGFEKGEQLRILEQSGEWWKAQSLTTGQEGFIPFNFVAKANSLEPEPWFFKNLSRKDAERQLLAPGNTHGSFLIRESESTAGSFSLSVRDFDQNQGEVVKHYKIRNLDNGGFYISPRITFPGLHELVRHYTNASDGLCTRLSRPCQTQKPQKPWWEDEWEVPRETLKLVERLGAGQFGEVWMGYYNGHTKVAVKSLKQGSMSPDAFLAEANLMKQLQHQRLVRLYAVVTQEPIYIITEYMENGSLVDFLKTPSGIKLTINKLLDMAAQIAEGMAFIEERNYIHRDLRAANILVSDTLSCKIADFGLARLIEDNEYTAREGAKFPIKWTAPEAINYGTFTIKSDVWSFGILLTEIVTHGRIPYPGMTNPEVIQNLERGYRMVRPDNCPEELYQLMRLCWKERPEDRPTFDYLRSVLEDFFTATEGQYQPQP
Assay [9] shares this target. Particulars: at 1 µM.
Assay [10] concerns the target Leukocyte tyrosine kinase receptor (Homo sapiens) (UniProt P29376). Particulars: at 0.1 µM.
The target is the same in assay [11]. As to conditions: at 1 µM.
Assay [12] has as its target Tyrosine-protein kinase Lyn (Homo sapiens) (UniProt P07948). Particulars: at 0.1 µM.
Assay [13] shares this target. Particulars: at 1 µM.
Assay [14] has the same target. As to conditions: at 0.1 µM. This is another data set of the same source.
Assay [15] shares this target. As to conditions: at 1 µM. The source holds these as a separate data set.
Assay [16] concerns the target T1, Tyrosine-protein kinase Mer (Homo sapiens) (UniProt Q12866).
T1 sequence (whole entry): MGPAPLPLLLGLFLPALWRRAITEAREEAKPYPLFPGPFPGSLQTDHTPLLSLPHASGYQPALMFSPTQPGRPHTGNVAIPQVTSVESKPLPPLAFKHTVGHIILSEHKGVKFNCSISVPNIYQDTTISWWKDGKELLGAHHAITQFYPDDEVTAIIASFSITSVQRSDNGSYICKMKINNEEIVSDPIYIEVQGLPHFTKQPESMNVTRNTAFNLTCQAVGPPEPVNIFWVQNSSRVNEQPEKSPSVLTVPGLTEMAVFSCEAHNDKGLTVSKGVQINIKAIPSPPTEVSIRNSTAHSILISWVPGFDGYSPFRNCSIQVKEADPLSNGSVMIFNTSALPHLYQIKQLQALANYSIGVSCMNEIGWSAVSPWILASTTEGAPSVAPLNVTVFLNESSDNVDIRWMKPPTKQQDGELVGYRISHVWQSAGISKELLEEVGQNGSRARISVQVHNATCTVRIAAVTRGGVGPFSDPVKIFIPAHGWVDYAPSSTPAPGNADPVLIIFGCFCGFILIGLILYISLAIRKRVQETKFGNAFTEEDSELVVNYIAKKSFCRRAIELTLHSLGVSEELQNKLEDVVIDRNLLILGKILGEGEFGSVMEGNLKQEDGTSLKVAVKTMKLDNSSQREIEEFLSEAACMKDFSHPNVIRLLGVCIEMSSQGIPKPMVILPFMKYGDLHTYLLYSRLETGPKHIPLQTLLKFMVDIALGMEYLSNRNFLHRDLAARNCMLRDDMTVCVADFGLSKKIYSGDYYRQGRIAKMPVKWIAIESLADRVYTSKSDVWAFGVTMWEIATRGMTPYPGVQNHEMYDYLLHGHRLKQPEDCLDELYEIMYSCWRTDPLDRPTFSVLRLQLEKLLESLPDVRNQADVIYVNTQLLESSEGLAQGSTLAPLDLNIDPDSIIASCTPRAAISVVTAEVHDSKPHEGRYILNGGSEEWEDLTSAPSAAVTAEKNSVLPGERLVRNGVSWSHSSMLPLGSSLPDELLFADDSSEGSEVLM
Particulars: at 0.1 µM.

For assay [17], the target named is T1, Tyrosine-protein kinase Mer (Homo sapiens). As to conditions: at 1 µM.
In assay [18] the target is Hepatocyte growth factor receptor (Homo sapiens) (UniProt P08581). Particulars: at 0.1 µM.
Hepatocyte growth factor receptor (Homo sapiens), sequence (P08581 whole entry): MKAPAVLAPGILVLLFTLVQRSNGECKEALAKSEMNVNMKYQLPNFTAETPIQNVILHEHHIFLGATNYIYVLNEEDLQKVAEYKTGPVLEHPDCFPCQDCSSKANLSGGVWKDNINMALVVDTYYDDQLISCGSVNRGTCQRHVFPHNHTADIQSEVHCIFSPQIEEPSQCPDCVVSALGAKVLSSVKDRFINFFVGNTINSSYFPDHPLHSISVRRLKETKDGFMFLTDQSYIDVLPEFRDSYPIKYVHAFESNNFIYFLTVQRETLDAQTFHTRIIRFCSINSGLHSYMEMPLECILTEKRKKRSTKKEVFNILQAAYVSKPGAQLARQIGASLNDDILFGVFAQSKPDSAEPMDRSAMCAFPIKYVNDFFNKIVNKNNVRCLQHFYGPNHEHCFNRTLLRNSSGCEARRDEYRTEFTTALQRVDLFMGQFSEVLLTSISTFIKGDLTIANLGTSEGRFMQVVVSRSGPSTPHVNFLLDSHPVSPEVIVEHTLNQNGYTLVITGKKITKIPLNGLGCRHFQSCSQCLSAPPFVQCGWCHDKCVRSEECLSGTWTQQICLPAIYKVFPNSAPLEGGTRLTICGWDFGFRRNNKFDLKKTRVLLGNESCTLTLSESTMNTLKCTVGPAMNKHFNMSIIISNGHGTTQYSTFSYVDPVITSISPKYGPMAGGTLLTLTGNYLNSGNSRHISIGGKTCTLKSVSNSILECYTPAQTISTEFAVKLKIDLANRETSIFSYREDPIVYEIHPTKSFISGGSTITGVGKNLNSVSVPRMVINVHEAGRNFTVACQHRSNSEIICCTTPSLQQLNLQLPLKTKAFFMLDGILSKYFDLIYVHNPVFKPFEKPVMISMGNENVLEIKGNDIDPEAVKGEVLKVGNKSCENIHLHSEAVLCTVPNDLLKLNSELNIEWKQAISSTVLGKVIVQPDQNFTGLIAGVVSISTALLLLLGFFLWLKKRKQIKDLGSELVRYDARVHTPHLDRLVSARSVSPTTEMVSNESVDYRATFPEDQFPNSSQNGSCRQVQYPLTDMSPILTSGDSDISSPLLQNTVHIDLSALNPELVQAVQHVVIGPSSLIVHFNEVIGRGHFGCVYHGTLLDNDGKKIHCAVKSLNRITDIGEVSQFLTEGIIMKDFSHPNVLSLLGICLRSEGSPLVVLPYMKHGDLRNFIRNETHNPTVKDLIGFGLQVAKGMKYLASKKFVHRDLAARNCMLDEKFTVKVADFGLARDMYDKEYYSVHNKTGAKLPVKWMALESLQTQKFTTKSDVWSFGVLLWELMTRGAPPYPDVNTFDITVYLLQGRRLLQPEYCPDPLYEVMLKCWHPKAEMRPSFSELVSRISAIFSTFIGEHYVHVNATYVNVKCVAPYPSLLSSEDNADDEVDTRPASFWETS
Assay [19] shares this target. As to conditions: at 1 µM.
Assay [20] addresses T2, Muscle, skeletal receptor tyrosine-protein kinase (Homo sapiens) (UniProt O15146).
T2 sequence (whole entry): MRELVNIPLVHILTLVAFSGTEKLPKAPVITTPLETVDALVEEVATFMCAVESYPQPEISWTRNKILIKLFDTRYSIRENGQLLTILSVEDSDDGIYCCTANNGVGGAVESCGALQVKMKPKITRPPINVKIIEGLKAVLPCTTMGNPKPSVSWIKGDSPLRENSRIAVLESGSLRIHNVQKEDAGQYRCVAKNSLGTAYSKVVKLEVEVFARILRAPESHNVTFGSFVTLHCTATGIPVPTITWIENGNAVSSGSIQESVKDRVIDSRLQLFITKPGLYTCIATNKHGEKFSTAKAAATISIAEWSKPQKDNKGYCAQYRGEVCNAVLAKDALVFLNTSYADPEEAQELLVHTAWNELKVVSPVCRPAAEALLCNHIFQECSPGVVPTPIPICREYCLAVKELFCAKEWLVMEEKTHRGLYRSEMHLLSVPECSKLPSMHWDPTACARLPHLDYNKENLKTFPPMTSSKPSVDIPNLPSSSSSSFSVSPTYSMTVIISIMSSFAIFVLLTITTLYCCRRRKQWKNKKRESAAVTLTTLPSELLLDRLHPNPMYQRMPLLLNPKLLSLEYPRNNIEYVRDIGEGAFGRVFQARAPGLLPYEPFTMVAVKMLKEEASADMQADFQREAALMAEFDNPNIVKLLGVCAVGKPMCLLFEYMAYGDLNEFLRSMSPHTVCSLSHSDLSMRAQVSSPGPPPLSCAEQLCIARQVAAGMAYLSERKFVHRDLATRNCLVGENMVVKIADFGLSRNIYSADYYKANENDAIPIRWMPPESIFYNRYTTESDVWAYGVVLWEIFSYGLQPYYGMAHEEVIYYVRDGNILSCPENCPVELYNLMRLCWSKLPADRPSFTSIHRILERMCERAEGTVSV
As to conditions: at 0.1 µM.

Molecules are shown by their SMILES.

Leukocyte tyrosine kinase receptor (Homo sapiens), sequence (P29376 whole entry): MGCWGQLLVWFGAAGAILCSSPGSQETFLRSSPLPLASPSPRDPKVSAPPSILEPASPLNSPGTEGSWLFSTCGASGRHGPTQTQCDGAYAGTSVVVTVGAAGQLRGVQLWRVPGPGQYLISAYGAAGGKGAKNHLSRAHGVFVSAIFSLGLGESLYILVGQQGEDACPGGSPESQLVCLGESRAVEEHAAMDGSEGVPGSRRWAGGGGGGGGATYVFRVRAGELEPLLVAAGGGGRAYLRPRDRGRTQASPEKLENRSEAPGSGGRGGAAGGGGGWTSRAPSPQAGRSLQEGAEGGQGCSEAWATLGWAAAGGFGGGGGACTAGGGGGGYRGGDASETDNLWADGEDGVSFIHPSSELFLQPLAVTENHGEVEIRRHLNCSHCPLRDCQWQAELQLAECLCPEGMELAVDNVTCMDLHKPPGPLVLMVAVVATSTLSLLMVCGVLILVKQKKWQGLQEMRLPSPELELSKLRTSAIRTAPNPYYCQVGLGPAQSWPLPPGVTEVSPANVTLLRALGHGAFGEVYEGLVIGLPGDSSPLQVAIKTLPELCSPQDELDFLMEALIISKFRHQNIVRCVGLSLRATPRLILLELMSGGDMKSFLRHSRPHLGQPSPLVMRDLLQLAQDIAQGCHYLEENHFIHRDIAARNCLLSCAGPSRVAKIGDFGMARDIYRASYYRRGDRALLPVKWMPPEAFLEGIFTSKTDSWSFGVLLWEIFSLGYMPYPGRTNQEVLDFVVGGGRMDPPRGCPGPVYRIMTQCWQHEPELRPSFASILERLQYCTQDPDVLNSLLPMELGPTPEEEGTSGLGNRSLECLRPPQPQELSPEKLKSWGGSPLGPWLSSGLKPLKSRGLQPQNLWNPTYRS
Mast/stem cell growth factor receptor Kit (Homo sapiens), sequence (P10721 whole entry): as the sequence (P10721 whole entry T670I) above, with I670T counted along it
Tyrosine-protein kinase Lyn (Homo sapiens), sequence (P07948 2-512 limits assumed): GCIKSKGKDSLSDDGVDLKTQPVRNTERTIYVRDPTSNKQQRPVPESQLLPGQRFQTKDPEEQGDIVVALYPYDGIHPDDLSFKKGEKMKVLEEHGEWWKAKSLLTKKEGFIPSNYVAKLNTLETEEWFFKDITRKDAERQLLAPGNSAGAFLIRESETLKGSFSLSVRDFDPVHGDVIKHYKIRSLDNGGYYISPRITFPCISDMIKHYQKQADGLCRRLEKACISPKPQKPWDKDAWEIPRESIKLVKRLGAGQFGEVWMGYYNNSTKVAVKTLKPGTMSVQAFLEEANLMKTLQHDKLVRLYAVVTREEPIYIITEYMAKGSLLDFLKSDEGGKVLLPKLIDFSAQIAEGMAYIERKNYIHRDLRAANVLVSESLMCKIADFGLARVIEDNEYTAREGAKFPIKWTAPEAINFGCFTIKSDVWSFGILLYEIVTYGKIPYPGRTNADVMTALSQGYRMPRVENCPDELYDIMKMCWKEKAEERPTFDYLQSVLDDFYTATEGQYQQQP
Mast/stem cell growth factor receptor Kit (Homo sapiens), P10721 [D816V], sequence (P10721 whole entry D816V): as the sequence (P10721 whole entry T670I) above, with I670T, D816V counted along it

As for `CC(C)COC(=O)c1ccc2c(c1)/C(=C/Nc1ccc(S(N)(=O)=O)cc1)C(=O)N2`, the inhibition was 24.6% in [1]; 2.4% in assay [2]; 35.2% in assay [3]; -2.43% in [4]; 6.53% in assay [5]; 2.21% in assay [6]. The inhibition is 5.62% in assay [7]; 0.55% in assay [8]; 13.9% in assay [9]; 0.07% in assay [10]; 4.2% in assay [11]; 2.35% in assay [12]. The inhibition in assay [13] is 24.3%; in assay [14], 0.51%; in assay [15], 20.4%; in assay [16], 2.14%; in [17] it was 4.37%; in assay [18], -4.39%. Moreover, the values for the inhibition in assay [19] and in [20] were 13.3% and 7.69%, respectively.

For the molecule `COc1cc(N2CCN(C(C)C)CC2)ccc1Nc1nc(Nc2ccc(F)cc2C(N)=O)c2cc[nH]c2n1`, the inhibition is 4.94% in assay [1]; -1.16% in assay [2]; 2.56% in assay [3]; -2.37% in [4]; -1.31% in assay [5]; -1.89% in assay [6]. The inhibition in [7] was -1.36%; in [8], 2.34%; in assay [9] it was 4.79%; in [10] it was 93.5%; in assay [11], 96%; in assay [12], 2.75%. The inhibition in assay [13] is 2.96%; in assay [14] it was 1.54%; in assay [15] it was 1.29%; in assay [16] it was 4.46%; in assay [17] it was 8.43%; in [18], 7.18%. Moreover, the figures for the inhibition in assay [19] and in assay [20] were 0.66% and 1.72%, respectively.

Regarding `Cc1cccc(Nc2ncc(-c3ccccc3)o2)c1`, the inhibition is 89% in assay [1]; 1.52% in assay [2]; -0.48% in assay [3]; 4.58% in assay [4]; 48% in assay [5]; 6.79% in [6]. Further, the inhibition amounted to 53% in assay [7]; 3.23% in assay [8]; 5.7% in assay [9]; 3.02% in assay [10]; 2.88% in assay [11]; 3.9% in assay [12]. In addition, the inhibition was 8.28% in [13]; 2.22% in assay [14]; 7.24% in assay [15]; 3.9% in assay [16]; 2.26% in assay [17]; 3.88% in [18]. Also, the results for the inhibition in assay [19] and in assay [20] were 2.78% and 0.01%, respectively.

Turning to `Fc1cccc(COc2ccc(Nc3ncnc4sc(-c5ccco5)cc34)cc2Cl)c1`, the inhibition is 6.21% in assay [1]; 3.37% in assay [2]; 6.34% in [3]; 2.63% in assay [4]; 3.7% in assay [5]; -0.3% in assay [6]. The inhibition in [7] was found to be 0.57%; in assay [8], 3.21%; in assay [9] it was 5.67%; in assay [10], 3.44%; in assay [11], 4.08%; in [12] it was 3.59%. The inhibition in assay [13] was found to be 4.38%; in [14] it was 2.97%; in [15] it was 2.48%; in [16] it was 0.45%; in assay [17], 3.51%; in [18], 3.09%. Moreover, the inhibition amounted to 4.96% in [19] and 4.4% in [20].

On to `CC(=O)Nc1cccc(C#Cc2cncnc2Nc2ccc(OCc3cccc(F)c3)c(Cl)c2)c1`, for which the inhibition in [1] is 2.18%; in assay [2] it was 1.33%; in [3] it was 0.94%; in assay [4], 0.96%; in [5], -0.24%; in assay [6], 2.26%. For the same molecule, the inhibition in [7] was found to be 5.18%; in [8], 1.97%; in assay [9], 3.76%; in assay [10] it was 0.86%; in assay [11], 0.9%; in assay [12] it was 1.26%. Besides, the inhibition came to 1.6% in [13]; 1.1% in [14]; 0.14% in assay [15]; 1.62% in assay [16]; 2.65% in [17]; 4.11% in assay [18]. Besides, the values for the inhibition in assay [19] and in assay [20] were 1.83% and 2.39%, respectively.

On to `COc1cc2c(cc1Nc1nc(Nc3ccsc3C(N)=O)c3cc[nH]c3n1)N(C(=O)CN(C)C)CCC2(C)C`, for which the inhibition in assay [1] worked out at 67.6%; in assay [2] it was 3.34%; in [3], 7.2%; in assay [4] it was 5.12%; in [5], 16.2%; in assay [6] it was 5.02%. The inhibition in assay [7] was 17.8%; in assay [8] it was 0.99%; in assay [9], 4.76%; in assay [10], 95.3%; in assay [11], 96.3%; in assay [12] it was 4.53%. Besides, the inhibition in assay [13] stood at 4.24%; in [14], 2.04%; in assay [15], 2.4%; in [16], 3.14%; in assay [17], 16.1%; in assay [18] it was 5.6%. In addition, the inhibition in assay [19] was 23.1%; in [20], 14.8%.

What is called inhibition is the drop in the measured response relative to a control, in per cent.
